In article PMC8159961, “Exploring protein hotspots by optimized fragment pharmacophores” (Nature Communications, 2021) one finds 5-HT1 data, which are given here for eleven compounds.

Sequence of 5-HT1A receptor (P08908 whole entry, looked up): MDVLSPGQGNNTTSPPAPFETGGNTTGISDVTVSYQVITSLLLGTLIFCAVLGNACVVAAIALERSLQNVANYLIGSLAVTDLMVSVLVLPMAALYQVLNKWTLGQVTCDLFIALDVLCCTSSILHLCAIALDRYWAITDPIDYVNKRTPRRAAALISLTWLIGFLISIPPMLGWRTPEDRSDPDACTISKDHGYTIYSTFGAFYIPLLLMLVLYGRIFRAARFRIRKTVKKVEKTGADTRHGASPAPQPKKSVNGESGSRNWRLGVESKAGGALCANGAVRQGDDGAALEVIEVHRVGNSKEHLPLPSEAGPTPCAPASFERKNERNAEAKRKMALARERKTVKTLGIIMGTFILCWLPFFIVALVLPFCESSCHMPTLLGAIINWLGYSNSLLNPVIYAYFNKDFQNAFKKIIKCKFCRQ

This assay has as its target 5-HT1A receptor (human, UniProt P08908). Description: primary screen, binary call; higher = more effect of the substance. The arrangement: hit call from the mean of at least two separate experiments. Conditions: 10 µM; call rule not given here. The method, then:
GPCR radioligand binding assays were performed in HEK293 cells with stable expression of human 5-HT1A, 5-HT6, and 5-HT7b receptors (prepared with the use of Lipofectamine 2000). Non-specific binding was defined with 10 µM of 5-HT in 5-HT1AR and 5-HT7R binding experiments, whereas 10 µM of mianserin was used in 5-HT6R assays, respectively. Each compound was tested at 10 µM concentration. Results were expressed as means of at least two separate experiments.
`Oc1nnc(-c2ccccc2)o1`: the 5-HT1 is 0 (inactive).
For the compound `Fc1ccc2c(C3CCNCC3)c[nH]c2c1`, the 5-HT1 is 1 (active).
For `O=C1NC(=O)C2(CCc3ccccc32)N1` (centres unmarked), the 5-HT1 is 0 (inactive).
With `Nc1nnc(-c2cccs2)[nH]1` the figure was 0 (inactive); with `COC(=O)c1c(C)nc(C2CC2)[nH]c1=O`, 0 (inactive); with `CN(C)c1cc(CN)ccn1`, 0 (inactive).
For the compound `N[C@H]1c2ccccc2C[C@H]1CO`, the 5-HT1 is 0 (inactive).
Regarding `Oc1ccc(C2CCNCC2)cc1`, the 5-HT1 was 0 (inactive).
As to `NCC1(c2ccccc2)CCOCC1`, the 5-HT1 is 0 (inactive).
As to `COc1ccccc1C1CCNCC1`, the 5-HT1 is 1 (active).
With `Clc1ccc2nnnn2n1` the figure was 0 (inactive).
